# Legend:
# Assay in all cases: PBM binding z-score (relative to random genomic background probes); higher = stronger binding; sequences stand for … in GC…GCGATTGACAGCGTAGAATGAAGG
# [1] = test system: RARb homodimer (NR concentration 270 nM)
# In short: (§1)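 Scanned fluorescence from custom Agilent 4×180K protein-binding microarrays was regression-normalized. Binding z-scores use random background probes as reference. Ligand-free nuclear receptor dimers were incubated on the arrays for 1 h and detected with antibodies against each partner (one per run).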
# [2] = test system: RARg:RXRa (NR concentration 270 nM, RXRa partner concentration 90 nM)
# In short: as §1
# [3] = test system: RARg homodimer (NR concentration 270 nM)
# In short: as §1
# [4] = test system: RXRa DBDmut IVT, anti-RXR (DBD mutation: RXRa K156A/R161A, NR concentration 90 nM)
# In short: as §1
# [5] = test system: RXRa homodimer (NR concentration 180 nM)
# In short: as §1
# [6] = test system: THRa:RXRa (NR concentration 90 nM, RXRa partner concentration 90 nM)
# In short: as §1
# [7] = test system: THRa homodimer (NR concentration 90 nM)
# In short: as §1
# [8] = test system: VDR homodimer (NR concentration 270 nM)
# In short: as §1
Sequence,PBM binding z-score [1],PBM binding z-score [2],PBM binding z-score [3],PBM binding z-score [4],PBM binding z-score [5],PBM binding z-score [6],PBM binding z-score [7],PBM binding z-score [8]
GCTGACAGGTGAAACGCAGGTAACTCAGGGTGGC,0.252,0.825,0.362,-0.702,0.505,1.27,-0.547,-0.647
CGGACTAGGTCAAGGACAGTGAATCTCCGCACGC,2.94,3.54,4.28,1.29,2.33,2.8,2.06,-0.118
TCATATAGGTAAACAGGTGTAAGTCCGTAAGTTA,0.165,0.307,0.308,1.57,0.982,0.356,0.324,0.657
GCTAGTTGGTCAGTAAAGGGTCACACACCGGTCG,4.43,4.33,3.73,0.428,3.78,2.77,0.995,1.74
TCGAGCAGGCCAGAGGGTCACTCAAGAGGTACGG,2.68,2.77,2.03,-0.586,2.65,1.51,-0.421,0.462
TCTTGTAGATCTAGCAGGTTAAGAAAGCCTGAGT,0.195,-0.205,-0.19,0.705,0.231,0.286,-0.115,-0.0564
AGTCAAAGTCCATCTAGGTAACGTAAGATATGCT,0.564,0.538,1.09,1.23,-0.0358,1.14,0.0644,0.572
AGAATGAGGTTGTTAAGATCAGGGAATTGCGGTC,0.126,0.00616,-0.0271,1.17,0.15,0.608,0.246,0.542
CCTACTGGGCCAAGGTCATTGATCAGTCAAAGCA,3.43,3.59,2.83,1.19,3.08,3.49,2.36,2.15
CCTGCTAGGTCAGGGTCAGCTAATCTACAGTATG,4.16,4.45,5.23,1.37,4.03,3.48,1.81,1.01
AGAATGAGGTTAAGATCAAGGAAACAGAATACAT,0.789,2.02,1.57,1.13,2.68,2.39,0.555,0.551
CCTCGGAGGACGGAAGGTCAGAGCTGTCCGCTTT,2.97,2.49,2.14,-0.0504,1.69,1.94,-0.304,-0.0606
ATATGTAGGTAAGCTGGGGTCATTCAGACTAGGC,3.48,3.82,2.24,1.8,5.36,4.65,3.38,4.3
CAAACTAGGTGACGAAAGGTCAAAGTCGAATGAC,4.9,6.2,6.26,1.41,7.46,4.22,1.33,2.22
ATCTCTAGGTAAAGATAGTTAAGTGAATGCAAAT,-0.639,0.108,0.448,-0.348,-0.199,0.104,-0.211,-0.177
AGAATGAGGTTACTAAGATCAGGGAATTGCGGTC,1.12,1.25,1.15,1.43,1.98,2.28,0.919,0.836
CCAGCTAGGTCATGGTCAGCTAATCTACAGTATG,3.2,3.81,4.16,1.61,2.86,2.8,1.25,0.247
TCATATAGGTGAAGGTGAAAGTCGAACGATATGA,1.3,1.42,1.48,0.518,1.6,0.793,-0.343,-0.0365
TCTCGGAGGACACGAAGGTCGGAGCTTTCCAGAG,1.42,1.23,1.5,0.608,0.322,1.64,0.121,0.0854

Sequence,PBM binding z-score [1],PBM binding z-score [2],PBM binding z-score [3],PBM binding z-score [4],PBM binding z-score [5],PBM binding z-score [6],PBM binding z-score [7],PBM binding z-score [8]
CCGACTGGGGCAGAAAGGTTACCATACCATCCGG,1.96,1.73,1.25,-0.648,1.61,0.85,-0.396,-0.314
CCTTACGGGCCACTCCAGGTTATAGCATCGGAGT,0.457,0.099,0.515,-0.62,-0.0369,2.62,0.204,0.0382
CCTCGGAGGCCAGAAGGTCAGAGCTGTCCGCTTT,3.49,3.66,3.12,-0.11,2.05,1.67,0.0524,-0.311
CGAACGAGGGGATGAGTTGATAGCAAATGCCGAT,-0.429,-0.0531,0.201,0.534,0.0402,-0.246,-0.206,0.579
TCGAGTAGGTTACCAATGGGGGATTCAGCTTTCT,0.472,1.09,0.478,0.789,0.767,0.805,0.162,-0.0448
GCTAGCTGGCCATTTGGGTCACTCAATGACGGGC,1.49,0.332,0.89,-0.667,0.339,1.22,0.32,-0.66
CTCGAAAGATCGGTTGAGGTGAGTATACGGATAA,-0.106,-0.00103,-0.0275,-0.15,0.118,3.31,0.715,-0.316
CGTCCAAGGTCAGAGGGGTCAGTGAATGCCGAGT,5.33,6.54,7.18,3.32,6.41,4.28,2.82,5.91
CTAACGAGGGCATGAGTTGATAGCAAATGCCGAT,0.671,1.31,1.61,2.41,1.06,1.2,0.0031,1.43
ATCGAAAGGTCGACGAGATGAGTATACACCGTTT,2.29,3.91,3.95,1.01,4.04,1.72,-0.43,0.403
CGTCCAAGGCCAGAGAGGTCAGTGAATGCCGAGT,4.2,3.05,4.27,1.06,2.22,2.77,0.817,2.55
GCTTGTAGATAAAGGTTAAGAAAGACTAAGCTAA,0.948,1.29,1,-0.0132,1.86,1,-0.76,-0.0184
CGAACTAGGTCATCCAAGACAGTGAATACATTGA,2.81,4.15,4.88,2.42,3.45,2.84,0.947,1.06
CGAACTAGGTCATCCAGGACAGTGTATACATTGA,3.16,3.92,4.85,2.47,3.21,3.62,2.17,2.4
GCTTGTAGATCAGGGTTAAGAAAGACTAAGCTAA,0.053,0.416,0.152,0.053,0.823,0.939,-0.435,0.148
CCTACTGGGCCATTCAGAGGTCATTAATCATATG,3.81,4.21,2.91,0.793,3.48,3.13,1.35,3.11
CCTTACGGGTCACGAGGTTATAGGACGACGAGCG,3.83,6.08,5.52,1.46,7.19,3.68,1.02,1.85
GGAACGAGGGCATTCGAGTTGACAGCATGGCGAT,0.801,1.2,1.69,3.06,0.845,3.83,-0.733,2.99
CGACCAAGGTGAACAAGGTCGTTGATTACTATTC,2.12,1.92,1.56,0.907,2.13,3.35,1.68,1.82

Sequence,PBM binding z-score [1],PBM binding z-score [2],PBM binding z-score [3],PBM binding z-score [4],PBM binding z-score [5],PBM binding z-score [6],PBM binding z-score [7],PBM binding z-score [8]
GCGACTGGGGCAAAGGAGGTTACCATAAGGTTGG,1.87,1.1,1.14,-0.468,1.12,3.4,0.609,0.291
AGAATGAGGTTAATAAGATCAGGGAATTGCGGTC,0.992,1.32,1.09,1.16,1.82,2.04,0.762,0.247
CGAACTAGTTCAGAACAGGACAGTGAAGGATGAT,0.329,0.335,0.706,1.18,0.233,1.8,-0.53,0.226
CCGAGTAGGTTATGGGTCATTCAGGCAACGGTGA,2.66,2.52,2.15,0.565,3.06,2.29,0.87,1.42
CCTGCTAGGTCATGGTCAGCTACTCTACAGTATG,3.28,3.94,4.84,1.7,2.51,2.76,1.42,0.186
GCTTGTAGATCAAGGTTAAAAAAGACTAAGCTAA,0.0487,0.373,0.226,0.0617,0.736,1.14,-0.222,0.0143
ACTTACGGGTCAACGAGGTTATAGGACGCGTATA,3.83,5.63,5.28,2.24,6.33,4.32,1.19,3.27
TCTTGTAGATCAATAGAGATTAAGAAAGTGCGCT,-0.717,0.0195,0.0177,0.545,0.326,-0.317,-1.06,-0.336
CGTCCAAGGTCATAGGAGGTCAGTTAAGACAGAT,5.16,6.57,7.05,4.09,6.19,5.3,3,4.11
CAAACTAGGGCACCGGAAGGTCAAAGTCCGCATG,4.51,5.51,4.44,0.724,3.84,3.25,0.924,1.45
CAAACTAGGTCACAGAGGTCACAGTCCGTGCGTA,5.65,7.17,7.58,2.76,7.39,4.67,3.58,6.14
ACAGGCAGGTGATGAAGGTAACTCAGGCTATCAT,0.415,-0.159,0.118,-0.414,0.0459,0.973,0.276,-0.29
TTACCAAGGGGAAGGTCGTTGATCCCTCTGTAGA,0.634,0.225,-0.054,-0.444,0.898,0.64,-0.636,0.435
CCGACTGGGGCAAGGATACCATAACGCACAGCCA,0.07,0.225,0.802,-0.717,0.232,-0.00683,0.154,-0.376
TCTTGTAGATCAAGCAGGTTAAGGAAGCCTGAGT,0.203,0.0317,-0.28,0.415,0.299,0.262,-0.359,0.166
AGAATGAGGTTACCAAAGATCTGGGAAACGCTTG,0.57,1.94,1.49,0.786,2.42,2.51,0.542,0.122
GCTAGTTGGTCAGTAAGAGGTCACACACCGGTCG,4.7,4.94,3.87,0.674,4.5,3.58,2.63,3.38
GCGACTGGGGCAAAGCTGGTTACCATAAGGTTGG,0.208,0.0391,0.0418,0.0315,-0.0119,0.398,-0.232,-0.208

# — the supplement of paper PMC6555819
